Assay outcomes: PubChem BioAssay, National Center for Advancing Translational Sciences (NCATS)
The entries come from a sample that favours hits as a whole.
RE007 growth inh = less growth of the S. pombe RE007 Vpr strain; actives 0.21% (n = 360,000); S. pombe RE007 Vpr strain, BacTiter-Glo ATP luminescence, 24 h; AID 651644; Potency, µM (doses to about 92.2 µM), for the others: at the highest dose activity change, negative = less growth, usual class: inhibitors; active = well fitted falling curve with a large enough effect; inconclusive = small, poorly fitted or top-dose-only effect; inactive = no such curve, though single readings can be large or run the other way; note: potency is the fitted concentration of half-maximal effect; % is set by controls: 0 for no effect and ±100 for the full control effect; nearly all actives have a fitted effect of over 50% in size
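Fission yeast strain RE007, carrying one chromosomally integrated HIV-1 vpr copy, was seeded at OD 0.01 in PMG+AL medium with 23 nL pinned compound. After 24 h at 30 °C and 99% humidity, viability was read by BacTiter-Glo luminescence.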
Giardia FBPA inh = Giardia lamblia aldolase inhibition; purified Giardia FBPA; actives 0.71% (n = 290,000); AID 2451; Potency, µM (highest dose often 59.6 µM), for the others: at the top dose activity, negative = inhibition, actives largely listed as inhibitors; A8B2U2; note: potency is the fitted concentration of half-maximal effect; % is set by controls: 0 for no effect and ±100 for the full control effect; nearly all actives have a fitted effect of over 55% in size
Target sequence (A8B2U2 whole entry, looked up): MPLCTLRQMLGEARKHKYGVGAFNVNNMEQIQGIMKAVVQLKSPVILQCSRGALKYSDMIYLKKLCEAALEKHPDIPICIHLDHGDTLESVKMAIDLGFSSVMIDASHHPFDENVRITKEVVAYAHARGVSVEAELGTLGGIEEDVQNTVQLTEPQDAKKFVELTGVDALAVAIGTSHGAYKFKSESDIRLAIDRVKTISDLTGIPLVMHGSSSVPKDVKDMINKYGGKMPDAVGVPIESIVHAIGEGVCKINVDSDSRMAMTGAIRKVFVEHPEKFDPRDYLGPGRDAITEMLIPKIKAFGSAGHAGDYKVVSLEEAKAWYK
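Giardia FBPA (40 nM reagent) was preincubated 10 min at RT with compound (up to 57.5 uM final), then substrate plus GAPDH/TPI/NAD/arsenate coupling system with diaphorase/resazurin was added; resorufin fluorescence (525/598 nm) was read after 20 min.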
Shiga toxin inh = Shiga toxin inhibition. actives 9.2% (n = 290,000). Vero cells, Shiga toxin protein synthesis inhibition reporter. inhibition, % at 38.7 µM; in the data active = inhibition mostly above about 28%, no sharp cut-off; inactive = mostly below about 43%; note: 0% is about no effect
Cycloheximide cs = affects cycloheximide protein synthesis inhibition readout, counter-screen; max response, %; actives 12% (n = 300,000); cell reporter, cycloheximide protein synthesis inhibition counterscreen; in the data active = max response mostly above about 13%, no sharp cut-off; inactive = mostly below about 14%; note: read at 38.3 µM for the half of the compounds with a filed dose; 0% is about no effect
TbPYK inhibitor = T. brucei pyruvate kinase inhibition; Q57TT1; TbPYK enzyme, Kinase-Glo Plus ATP luminescence, 45 min; Potency, µM (top dose mostly 76.8 µM), for inactives: at the highest dose activity, negative = inhibition, usual class: inhibitors; actives 0.12% (n = 410,000); AID 624173; note: potency is the fitted concentration of half-maximal effect; % is set by controls: 0 for no effect and ±100 for the full control effect; nearly all actives have a fitted effect of over 50% in size
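Readout: single end-point luminescence (Kinase-Glo Plus, 10 min). Reaction conditions were TbPYK/substrate plus 130 uM ADP, 45 min at RT, pH 7.2 TEA buffer. No-enzyme wells served as controls, and data were normalized before concentration-response fitting.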
LmPK inhibitor = LmPK (Leishmania mexicana) enzyme inhibition | Q27686 | purified LmPK, Kinase-Glo ATP luminescence, 1 h | Potency, µM (highest dose often 57.5 µM), for inactives: top-dose activity change, negative = inhibition, most hits filed as inhibitors | actives 0.37% (n = 290,000) | AID 1721; note: potency is the fitted concentration of half-maximal effect; % is set by controls: 0 for no effect and ±100 for the full control effect
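Screened at intermediate enzyme activity to detect both inhibitors and activators: LmPK at 0.1 nM, with a 0.5 nM enzyme column as activation reference. PEP 0.5 mM, ADP 0.1 mM; ATP detected by luminescence after 1 h.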
Active calls of the source: *; u = inconclusive; x = not tested or not shown. Unless noted, calls come from the whole dose curve; as a rule, active = well fitted curve in the direction sought with a large enough effect; inconclusive = small, poorly fitted or top-dose-only effect, or another doubt; inactive = no such curve, though single readings can be large; an effect the other way counts as inactive or inconclusive.

SMILES	RE007 growth inh	Giardia FBPA inh	Shiga toxin inh	Cycloheximide cs	TbPYK inhibitor	LmPK inhibitor
c1ccc(-n2cnc3cc(NCc4cccs4)ccc32)cc1	-12%	-7%	77*	88*	-13%	-2%
O=C1c2ccccc2C(=O)C1c1ccc(Br)cc1	2%	-14%	88*	19*	-3%	-6%
CCc1nc2sc3c(c2c(=O)n1N)CC(C)(C)OC3	-8%	0%	14	1	2%	0%
O=C(Nc1nccs1)c1cncc(Br)c1	14%	-4%	96*	48*	-4%	-5%
N#CCCN(Cc1ccccc1)C(=O)c1nccnc1C(=O)O	0%	-8%	-3	-2	0%	-6%
COc1cc(OC)cc(-c2nnc(SCc3cccnc3)o2)c1	7%	5%	12	17*	2%	-9%
Cc1ccnc(NC(=S)NC(=O)/C=C/c2ccc(Cl)cc2)c1	-2%	6%	26*	26*	-10%	3%
C/C(=N\NC(=O)c1cccc(S(=O)(=O)N2CCOCC2)c1)c1ccc(OCC(=O)N(C)C)cc1	-18%	x	x	x	1%	x
COc1ccc(CNC(=O)Nc2ccc(C)cc2)cc1	-3%	-3%	76*	24*	-4%	-1%
O=C(N/C(=C\c1ccc(Br)cc1)C(=O)N1CCOCC1)c1ccc([N+](=O)[O-])cc1	6%	3%	2	2	3%	14%
COc1ccc(S(=O)(=O)N2Cc3ccccc3CC2C(=O)Nc2ccc(C)cc2)cc1OC (centres undefined)	x	x	x	x	2%	x
CCc1ccc(NCc2cc3cc4c(cc3n(CC(=O)Nc3ccccc3Cl)c2=O)OCO4)cc1	x	x	x	x	4%	x
CCCCOc1ccc(-c2nc(-c3cccnc3)no2)cc1	1%	2%	80*	25*	-4%	-1%
Cc1nnc(-c2ccc(N3CCCCCC3)c([N+](=O)[O-])c2)o1	7%	2%	50*	15*	-12%	9%
Cc1ccc(C(=O)c2c(C)oc3c2C(=O)C(=O)c2ccccc2-3)cc1	25µM*	0.63µM*	4	18	6%	0%
CCCCOC(=O)Nc1ccc(C(N)=O)cc1	6%	6%	76*	37*	-2%	-7%
Cc1ccnc(NC(=O)CNC(=O)c2ccc3c(c2)OCO3)c1	10%	x	45*	26*	2%	-7%
COc1cc(C(C)=O)ccc1Oc1ccc(S(=O)(=O)N2CCOCC2)cn1	2%	x	x	x	8%	x
S=c1[nH]nc(-c2cc3c(s2)-c2ccccc2CC3)o1	u	15%	56*	30*	-35%	-14%
CSC1=NCCN1C(=O)Cc1ccc(-c2ccccc2)cc1	-9%	2%	42*	20	-3%	-2%
O=[N+]([O-])c1ccc(N=NN(CCO)CCO)cc1	13%	3%	-11	4	-1%	-4%
COC(=O)/C(=C1/Oc2ccc(C)cc2S1)C(F)(F)F	-8%	2%	57*	25*	0%	-1%
CC(C)COC(=O)NCCOC(=O)Nc1cccc(Cl)c1	0%	-1%	2	1	-6%	0%
CC(OC(=O)CNC(=O)c1ccccc1F)C(=O)Nc1nc(-c2ccccc2)cs1 (centres undefined)	4%	-4%	101*	66*	6%	3%
CCCCC[C@@H](/C=C/C1C(=O)C=C[C@H]1C/C=C\CCCC(=O)O)OC(C)=O (some centres undefined)	-18%	x	x	x	1%	x
SMILES	RE007 growth inh	Giardia FBPA inh	Shiga toxin inh	Cycloheximide cs	TbPYK inhibitor	LmPK inhibitor
CC(C)N1CCC(=NNC(=O)c2ccc(Br)o2)CC1	8%	-3%	37*	42*	-7%	-3%
O=C(NC(=S)N(CCO)Cc1ccccc1)c1ccc(F)cc1Cl	6%	u	-5	-5	-5%	-2%
Cc1ccc(O)c(NC(=S)NC(=O)c2ccccc2Cl)c1	-25%	-7%	46	17*	-5%	0%
COCCn1c(SCC(=O)c2c(C)[nH]c3ccccc23)nc2cc(C(=O)NC(C)C)ccc2c1=O	x	x	x	x	-8%	x
C(=N\Nc1ncnc2nc[nH]c12)/c1cccs1	14%	-2%	111*	41*	-3%	-25%
Cc1ccc(/C=N/n2c(-c3cccs3)n[nH]c2=S)cc1	-3%	1%	-18	-2	u	-15%
COc1ccc(NC(=O)C(C)N=C2NS(=O)(=O)c3ccccc32)cc1S(N)(=O)=O (centres undefined)	-4%	x	x	x	-6%	x
Cc1nc2ccccn2c1-c1csc(NCc2ccco2)n1	-6%	u	17	15*	3%	2%
COc1ccc(Nc2ncnc3c2c(C)c(C)n3CCCN(C)C)cc1	-14%	0%	70*	47*	-5%	3%
N#CCCN(C(=O)COc1ccc(Cl)cc1Cl)c1ccccc1	-10%	3%	29	19*	1%	1%
Cc1ccc(O)c(C2=NCCNC(C(F)(F)F)=C2)c1	-11%	1%	2	-4	3%	2%
CCOc1cc(C(=O)N2CC(=O)Nc3ccc(C)cc3C2c2ccccc2)cc(OCC)c1OCC (centres undefined)	x	x	x	x	1%	x
CC1=CC(C)C2(COC(=O)Nc3ccccc3)COC(C)C1C2C (centres undefined)	16%	-6%	36	13*	-17%	3%
CCOC(=O)NNc1ccc2nonc2c1[N+](=O)[O-]	25µM*	7.1µM*	-6	-1	-17%	-1%
Cn1c(NC(=O)c2ccc(F)cc2)nc2ccccc21	-13%	-3%	40*	31*	1%	-10%
O=C(NCCCCc1ccccc1)c1cccc(NC(=O)C2CC2)c1	1%	x	x	x	-18%	x
C/C(CC(=O)Nc1cc(C)ccn1)=N\NC(=O)c1cccc(C)c1	-8%	-15%	42	12	0%	-5%
CCC(C(=O)Nc1ccc(C(C)C)cc1)n1nc(C)n2c(cc3cc(C)ccc32)c1=O (centres undefined)	x	x	x	x	-1%	x
COc1ccc(NC(=O)NC(=O)c2ccccc2)cc1	-14%	-2%	x	25*	-4%	-6%
CC1=C(C(=O)Nc2ccccc2)C(c2cccc(O)c2)n2nc(-c3ccccc3Cl)nc2N1 (centres undefined)	x	x	x	x	1%	x
CC1=C/C(=N\NC(=S)Nc2cccnc2)CC(C)(C)C1	-4%	3%	18	11	-6%	5%
C#CCN(Cc1ccco1)C(=O)c1cc(COc2ccc(F)cc2Cl)on1	23%	u	47*	15	0%	1%
